Where “and” joins values, the source holds several entries; their conditions need not be identical. Equal entries are not always repeated. In all, about 74,000 compounds went through this assay and about 1,100 (1.5%) were called active. Entries that show only a call come without a potency. About 5% were inconclusive and are not listed. Calls come from the whole dose curve; as a rule, active = well fitted inhibition curve with a large enough effect; inconclusive = small, poorly fitted or top-dose-only effect; inactive = no such curve, though single readings can be large or run the other way. Many of the other results were omitted from the sample, so actives are more common in it than they were. Non-standard residues stand in square brackets, D forms with d. Residues, ends and D or L forms follow the SMILES beside them. Groups on a side chain read outwards from the residue. *: point of attachment. X2 = CCC(C)C(N)C1=NC(C(=O)*)CS1; Orn = NCCC[CH](N)C(=O)O
target: Polyunsaturated fatty acid lipoxygenase ALOX15 (Homo sapiens) (UniProt P16050); assay: qHTS Assay for Inhibitors of 15-hLO (15-human lipoxygenase); conditions: purified 15hLO-1, xylenol orange hydroperoxide absorbance; series mostly up to 57.1 µM; note: nearly all actives have a fitted effect of over 55% in size
Sequence (P16050 whole entry, looked up): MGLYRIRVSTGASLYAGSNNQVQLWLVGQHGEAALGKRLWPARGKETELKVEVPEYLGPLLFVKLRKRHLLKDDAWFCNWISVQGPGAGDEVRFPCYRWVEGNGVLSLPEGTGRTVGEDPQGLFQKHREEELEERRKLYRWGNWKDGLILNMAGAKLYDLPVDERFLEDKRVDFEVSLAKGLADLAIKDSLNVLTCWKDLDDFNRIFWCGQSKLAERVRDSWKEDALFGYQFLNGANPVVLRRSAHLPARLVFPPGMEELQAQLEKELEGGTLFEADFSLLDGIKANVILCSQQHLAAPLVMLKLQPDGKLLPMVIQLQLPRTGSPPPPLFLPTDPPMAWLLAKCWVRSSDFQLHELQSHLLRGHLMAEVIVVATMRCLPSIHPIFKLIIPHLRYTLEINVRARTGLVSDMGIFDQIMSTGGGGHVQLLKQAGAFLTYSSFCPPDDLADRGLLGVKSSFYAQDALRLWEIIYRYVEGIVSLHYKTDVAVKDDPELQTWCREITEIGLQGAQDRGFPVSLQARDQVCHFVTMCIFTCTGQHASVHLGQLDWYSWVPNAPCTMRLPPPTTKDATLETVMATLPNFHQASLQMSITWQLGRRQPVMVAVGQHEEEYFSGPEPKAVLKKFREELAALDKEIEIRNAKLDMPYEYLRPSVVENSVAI
Procedure, shortened: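 Purified human 15hLO-1 (40 nM) in 25 mM Hepes pH 7.5, 0.01% Triton X-100, preincubated 15 min RT with compound, then 50 uM arachidonic acid for 6 min. Hydroperoxide read by ferrous/xylenol orange, 30 min; 573/405 nm absorbance ratio gave progress.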
Potency is the fitted concentration of half-maximal effect.

SMILES	Potency	activity change, negative = inhibition
CC1OC(OCC2OC(Oc3c(-c4ccc(O)c(O)c4)oc4cc(O)cc(O)c4c3=O)C(O)C(O)C2O)[C@@H](O)C(O)C1O (stereo not given in full)		inactive
O=C(NCCc1ccc2c(c1)OCCO2)c1cc2ccccc2o1		inactive
CN(C)CCc1c[nH]c2ccc(Cn3cncn3)cc12		inactive
CC(CCC(=O)O)C1CCC2C3C(O)C[C@@H]4CC(O)CC[C@@]4(C)C3CC[C@@]12C (stereo not given in full)		inactive
COC(=O)[C@@H]1CC[C@H](C)[C@@H](c2ccc(C)cc2)N1C(=O)c1ccc(/C=N\O[C@@H](C)c2cn([C@H](CO)Cc3ccccc3)nn2)cc1		-7.8% [at 11.4 µM] (inactive) and 0.419% [at 11.4 µM] (inactive)
C#CCC(C(=O)OC)(C(=O)OC)C(C[N+](=O)[O-])c1ccccc1 (stereo not given)		-3.59% [at 11.4 µM] (inactive)
COc1ccc(OCc2ccc(-c3nc4ccccc4c(=O)n3N)o2)cc1		inactive
CC1(C)OC2CC3C4CCC5=CC(=O)CCC5(C)C4(F)C(O)CC3(C)[C@]2(C(=O)CCl)O1 (stereo not given in full)		inactive
CCCCc1nc2ccccc2c(NC(=O)CN2CCN(C)CC2)c1CCC	15.8 µM (active)	
Cc1csc(-c2nc3ccccc3n2C)n1		inactive
CN(C(=O)CN(CCO)CC(=O)N(C)C(C)(C)Cc1ccccc1)C(C)(C)Cc1ccccc1		inactive
COc1ccc2[nH]cc(CCNc3ncnc4ccc(-c5ccc(C(=O)N(C)C)cc5)cc34)c2c1		inactive
CC(C)[C@@H](OCc1ccccc1)[C@H](C)/C=N\OC[C@@H](C)[C@H](OCc1ccccc1)C(C)C		-0.92% [at 11.4 µM] (inactive)
C=CCOC(=O)C(C(C)=O)C(NC(=O)OC)c1ccccc1 (stereo not given)		13.9% [at 11.4 µM] (inactive)
CC(C)[C@H]1CC[C@@H](C)C[C@H]1O		14.8% [at 25.6 µM] (inactive)
Cc1ccnc(-n2sc3ccccc3c2=O)n1	20 µM (active)	
CN(C)CCCCNC(=O)c1ccc(Cc2nc3ccccc3[nH]2)cc1		inactive
CC(=O)OCC1OC(C#Cc2ccccc2Cl)C=CC1OC(C)=O (stereo not given)		-0.11% [at 11.4 µM] (inactive)
CN1CC(=O)N=C1N		inactive
Cc1ccc2oc(=O)ccc2c1		inactive

SMILES	Potency	activity change, negative = inhibition
Cc1c(NC(=O)c2cccnc2)c(=O)n(-c2ccccc2)n1C		inactive
O=C(Nn1cnc2ccccc2c1=O)c1ccc(F)cc1Cl		inactive
N#Cc1c(N)sc2c1CCN(C(=O)OCc1ccccc1)C2	15.8 µM (active)	
CC(=O)OCC(=O)C1CCC2C3CCC4=CC(=O)CC[C@@]4(C)C3CC[C@]12C (stereo not given in full)		inactive
Oc1c(Cl)cc(Cl)c(Cl)c1Cc1c(O)c(Cl)cc(Cl)c1Cl	5.01 µM (active)	
COc1ccc(CC(=O)Nc2ccc(-c3nnc(-c4ccccc4)o3)cc2)cc1		inactive
CC(C)c1ccc2c(c1)c(SC(C)(C)C)c(CC(C)(C)C(=O)O)n2Cc1ccc(Cl)cc1	12.6 µM (active)	
COCCCNC(=O)c1c(F)c(F)c(F)c(F)c1F		inactive
CN1CCc2nc(-c3ccccc3)c(-c3ccccc3)cc2C1		3.18% [at 11.4 µM] (inactive)
CN1CCN(c2ccc(NC(=O)COc3ccc(Cl)cc3Cl)cc2)CC1		inactive
Cc1ccc2c(c1)C(O)(CC(=O)c1cccnc1)C(=O)N2 (stereo not given)		inactive
CO[C@H]1COC(=O)C/C=C\[C@H](C)COC(=O)[C@@H](OCc2ccccc2)/C=C\[C@@H]1C		5.89% [at 11.4 µM] (inactive)
O=C(CSc1nnc(-c2ccco2)n1-c1ccccc1)NCCc1ccccc1	6.31 µM (active)	
CC1CCCCN1CCCNC(=O)c1ccc(-n2c(=O)c(=O)[nH]c3ccccc32)cc1 (stereo not given)		inactive
CO[C@@H]1COC(=O)[C@H](Cc2ccccc2)NC(=O)C/C=C\[C@@H](C)[C@H](OC)COC(=O)[C@@H](C)NC(=O)C/C=C\[C@H]1C		2.31% [at 11.4 µM] (inactive) and 5.99% [at 11.4 µM] (inactive)
O=C(CSc1nc2[nH]ncc2c(=O)n1-c1ccccc1)N1CCCc2ccccc21	15.8 µM (active)	
COc1cccc([C@H]2Oc3ccc(OC)cc3/C(=N\OCC[C@@H]3C=C[C@H](OC(C)=O)[C@H](COC(C)=O)O3)[C@@H]2O)c1		7.41% [at 11.4 µM] (inactive)
CC1CC[C@@]23CCC4(C)[C@@]5(C)CCC6C(C)(C)C(O)CC[C@@]6(C)C5C=C[C@@]4(OC2=O)C3C1C (stereo not given in full)		inactive
Cc1c(NC(=O)C(C)OC(=O)c2cc3c4ccccc4n(C)c3s2)c(=O)n(-c2ccccc2)n1C (stereo not given)	31.6 µM (active)	
CCCCn1c(SCC(=O)NCC2CCCO2)nc2ccc(N3CCOCC3)cc2c1=O (stereo not given)	12.6 µM (active)	

SMILES	Potency	activity change, negative = inhibition
CC(C)C(c1nnnn1CCc1ccccc1)N1CCN(C(=O)c2ccco2)CC1 (stereo not given)		inactive
C=CCn1c(CSc2nc3ccccc3s2)nnc1SCC(=O)NCc1ccco1		inactive
CC(C)OC(=O)C(C#N)c1nc2ccccc2nc1N1CCN(Cc2ccccc2)CC1 (stereo not given)		inactive
Cc1cccc(-c2cc(=O)c3cc(C)ccc3o2)c1		inactive
COc1ccc(Oc2ncc3nc(C)c(=O)n(-c4ccccc4)c3n2)cc1		inactive
COC(=O)Cc1csc(Nc2c(C)n(C)n(-c3ccccc3)c2=O)n1		inactive
CCOC(=O)c1sc(=S)n2c1[nH]c(=O)c1ccc(C(=O)OC)cc12	10 µM (active)	
CS(=O)(=O)N1CCC2(CC1)CN(Cc1ccccc1)C2		inactive
COC(=O)[C@@H]1CC[C@H](C)[C@@H](c2ccc(C)cc2)N1C(=O)c1ccc(/C=N\OC[C@@H](O)COCc2ccco2)cc1		-2.65% [at 11.4 µM] (inactive)
CCOc1ccc2[nH]c(=O)c(CN(Cc3nnnn3CCc3ccccc3)CC3CCCO3)cc2c1 (stereo not given)		inactive
CCC(C)C(N)C1=NC(C(=O)NC(CC(C)C)C(=O)NC(CCC(=O)O)C(=O)NC(C(=O)NCCCCC2NC(=O)C(CC(N)=O)NC(=O)C(CC(=O)O)NC(=O)C(Cc3cnc[nH]3)NC(=O)C(Cc3ccccc3)NC(=O)C(C(C)CC)NC(=O)C(CCCN)NC2=O)C(C)CC)CS1 (stereo not drawn) (cyclo(DNK([Ile-Glu-Leu-X2])[Orn]IFH); configuration not given here)		inactive
CCOCCCN1C(=O)CN(C2CCCCC2)C(=O)C1c1ccc(OCC)c(OC)c1 (stereo not given)		inactive
COc1ccc(-c2nnc(SC(C)C#N)o2)cc1 (stereo not given)		inactive
COC(=O)CSC1=C(C#N)C(c2ccccc2OC)C(C(=O)OC)C(=O)N1 (stereo not given)		-4.29% [at 11.4 µM] (inactive)
COc1ccc(C(=O)NC(=O)CSc2nnc(-c3ccco3)n2-c2ccccc2)cc1		inactive
CCn1c(SCC(=O)Nc2nc3ccc(OC)cc3s2)nnc1-c1ccoc1C		inactive
CC1(C)OC2CC(=O)OC[C@@]23C1CC(=O)[C@]1(C)C3CC[C@@]2(C)C(c3ccoc3)OC(=O)C3O[C@@]321 (stereo not given in full)		inactive
CC(C)=CCC/C(C)=C/CO/N=C1/C[C@@H](O)[C@@H](O)[C@@H]2[C@@H]3C(=O)N(C(C)(C)C)C(=O)[C@H]3CC[C@H]12		-9.71% [at 11.4 µM] (inactive)
COc1c2c(cc3occ(-c4ccc5c(c4)OCO5)c(=O)c13)OC(C)(C)C=C2		inactive
COc1ccc(/C=C/NC(=O)c2ccc(OC)cc2)cc1		-5.84% [at 11.4 µM] (inactive)

From PubChem BioAssay AID887 (National Center for Advancing Translational Sciences (NCATS), 2007)
